Screening results (PubChem BioAssay)
Hits are enriched below; roughly 10% of the tested compounds scored in any of these assays.
MCF10A rerep: induces DNA re-replication in MCF 10a normal breast cells | MCF 10A DNA re-replication, Hoechst nuclear intensity, 48 h | Potency, µM (highest dose often 46.1 µM), without a hit: top-dose activity, positive = re-replication, usual class: activators | 2.9% of 350,000 active | AID 624296; further: % of control where 0% means no effect; nearly all actives have a fitted effect of over 50% in size
Gal4-VP16 FLuc: Gal4-VP16 reporter inhibition counter-screen. Drosophila S2 Gal4-VP16 UAS-luciferase, luminescence, 20 h. 3.5% of 310,000 active. Potency, µM (series often up to 53.6 µM), for the others: top-dose activity, negative = inhibition, usual class: inhibitors;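 further: Gal4-VP16 expression switched on by copper sulfate through the metallothionein promoter; on the % scale 0 is the no-effect control and ±100 the full control effect; nearly all actives have a fitted effect of over 50% in size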
RORgamma inh: blocks mouse ROR gamma transcriptional activity. 5.4% of 310,000 active. Drosophila S2 Gal4-RORgamma UAS-luciferase reporter, 20 h. P51450. Potency, µM (series often up to 53.6 µM), for the others: at the highest dose activity change, negative = inhibition, most hits filed as inhibitors; further: on the % scale 0 is the no-effect control and ±100 the full control effect; nearly all actives have a fitted effect of over 60% in size
Target sequence (P51450 whole entry, looked up, the tested form may be a part): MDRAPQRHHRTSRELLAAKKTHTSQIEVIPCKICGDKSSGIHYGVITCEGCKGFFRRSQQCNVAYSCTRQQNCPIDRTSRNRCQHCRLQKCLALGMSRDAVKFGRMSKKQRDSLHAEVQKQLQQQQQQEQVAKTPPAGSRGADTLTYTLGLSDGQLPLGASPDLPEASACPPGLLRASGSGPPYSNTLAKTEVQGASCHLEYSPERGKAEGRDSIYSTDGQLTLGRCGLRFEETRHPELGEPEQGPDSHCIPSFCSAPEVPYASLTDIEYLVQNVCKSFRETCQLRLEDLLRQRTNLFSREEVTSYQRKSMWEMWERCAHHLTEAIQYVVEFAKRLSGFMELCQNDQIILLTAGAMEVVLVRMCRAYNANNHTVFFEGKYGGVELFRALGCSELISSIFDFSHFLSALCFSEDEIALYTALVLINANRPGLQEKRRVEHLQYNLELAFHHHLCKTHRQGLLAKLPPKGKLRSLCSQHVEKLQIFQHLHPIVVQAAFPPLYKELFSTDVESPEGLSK
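Drosophila Schneider cells stably carrying a metallothionein-driven Gal4 DBD–ROR gamma fusion and a UAS-Photinus luciferase reporter were exposed to compound for 1 hr, then induced with copper sulfate (700 uM final) for 20 hr at ambient temperature before luminescence reading.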
ELG1 DNA repair: blocks ELG1-dependent DNA repair in HEK293T cells. HEK293T ELG1-luciferase reporter, luminescence, 16 h; DNA damage induced by 5-fluorouridine. 2.3% of 330,000 active. Potency, µM (doses to about 46.1 µM), for inactives: at the top dose activity change, negative = inhibition, hits mostly inhibitors; further: on the % scale 0 is the no-effect control and ±100 the full control effect; nearly all actives have a fitted effect of over 55% in size
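Overnight (16 hr) co-exposure of 2,000 cells/well to 5-fluorouridine and compound at 37 °C preceded detection. Luciferase was quantified via ONE-Glo luminescence; loss of signal denotes inhibition.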
SW480 rerep: induces DNA re-replication in SW480 colon adenocarcinoma cells | SW480 DNA re-replication, Hoechst DNA content imaging, 48 h | Potency, µM (series often up to 46.1 µM), inactives show at the top dose re-replication activation, hits mostly activators | 1.8% of 340,000 active; further: % of control where 0% means no effect; nearly all actives have a fitted effect of over 55% in size
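Per well, 250 cells were exposed to pinned compound for 48 hr. Nuclear DNA was visualised with Hoechst (40 min, 37 C) and total object intensity recorded by fluorescence scanning.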
Starred values were filed as active, the others as inactive; ? = inconclusive; / = no result given; [ ] = remark or other dose. The call rests on the fitted dose curve; in most records, active means well fitted curve in the direction sought with a large enough effect; inconclusive means small, poorly fitted or top-dose-only effect, or another doubt; inactive means no such curve, though single readings can be large; an effect the other way counts as inactive or inconclusive. Potency means the concentration at half of the fitted maximal effect.

SMILES | MCF10A rerep | Gal4-VP16 FLuc | RORgamma inh | ELG1 DNA repair | SW480 rerep
CCCCN(CC)C(=O)c1oc2ccc(S(=O)(=O)N3CCCC3)cc2c1C | 6% | 0% | 4% | ? | 0%
COc1cccc(CNC(=O)c2cccc(NC(=O)CC3SC(N4CCCCC4)=NC3=O)c2)c1 (stereo unspecified) | 11% | / | / | ? | -30%
O=C1CCC(C(=O)OCc2cc(=O)oc3ccc4ccccc4c23)=NN1 | -2% | 0% | -26% | -1% | 19%
CC(C)[C@H](NC(=O)[C@@H](Cc1c[nH]c2ccccc12)NC(=O)[C@H](Cc1ccc(O)cc1)NC(=O)[C@@H](N)CC(=O)O)C(=O)N[C@H](Cc1c[nH]c2ccccc12)C(=O)N[C@H](Cc1c[nH]c2ccccc12)C(=O)N[C@@H](CCCCN)C(N)=O | / | 4% | 26% | / | /
C=CCn1c(-c2cccc(OCC)c2)n[nH]c1=S | -6% | 18µM* | 5µM* | 10% | -7%
COc1ccc(S(=O)(=O)N2CCOC2CNC(=O)C(=O)NCc2ccc3c(c2)OCO3)cc1 (stereo unspecified) | 7% | / | / | / | 3%
COc1ccc(CNC(=S)Nc2ccc3nc(N4CCOCC4)cc(C)c3c2)cc1 | ? | -93% | 10µM* | ? | -5%
Oc1ccccc1-c1nnc(COc2ccc(Cl)cc2Cl)o1 | 0% | 4.5µM* | 2.5µM* | ? | -8%
Cc1[nH]c(=S)c(C#N)c(C)c1Cc1ccccc1 | -2% | 8.9µM* | 3.5µM* | -7% | -6%
COc1ccccc1C=NN1C(=O)CSC1=S | 10% | / | / | / | -3%
S=C(NCCc1ccccc1)Nc1ccc(Cl)cc1Cl | 12% | 16µM* | 4µM* | 21% | -3%[9.22 µM]
Cc1oc(-c2ccc(Cl)cc2)nc1CN1CCCC(C(=O)NC2CC2)C1 (stereo unspecified) | 12% | -17% | 2% | -7% | 9%
Cn1ncc2c(NNC(=O)c3ccc(Cl)cc3Cl)ncnc21 | 0% | 7.1µM* | 6.3µM* | 0% | 0%
N#Cc1c(NCc2ccccc2)ccnc1NCc1cccnc1 | 9% | 10µM* | ? | -8% | -7%
CC(C)(C)c1ccc(C(=O)NCc2ccc(Cl)cc2)cc1 | -3% | ? | ? | ? | ?
S=C(NCc1ccco1)Nc1ccccc1Cl | -1% | 16% | 10µM* | 17% | 0%
COc1ccc(-c2nc(=S)c3ccc4ccccc4c3[nH]2)cc1 | 16% | ? | 5.6µM* | 0% | -5%
Cc1cccc(NC(=O)C2CCCN(c3cnccn3)C2)c1 (stereo unspecified) | 18µM* | -4% | -1% | 9% | ?
CN(C)/C=N/C(=S)Nc1ccc(F)cc1 | -6% | ? | 11µM* | / | 0%
CCCOc1ccc([N+](=O)[O-])cc1C1NC(=S)NC(c2ccccc2)=C1C(=O)OCC (stereo unspecified) | 13% | 20µM* | 6.3µM* | -12% | ?
CCC(C)n1c(NC(=O)c2ccccc2)c(C#N)c2nc3ccccc3nc21 (stereo unspecified) | 1.3µM* | ? | 10µM* | ? | 5.2µM*
Cc1ccc2nc(SCC(=O)NC3CCCc4ccccc43)[nH]c2c1 (stereo unspecified) | 15µM* | -12% | 1% | ? | ?
COCCNC(=S)N/N=C(\C)c1ccccc1OC | 2% | 6.3µM* | 2.5µM* | -1% | -3%
Cc1cc2[nH]c(=O)c3ccccc3n2n1 | 7% | -1% | -19% | -1% | -7%
CC(=O)c1c(C)[nH]c(C(=O)CSc2nc3ccc(C)cc3[nH]2)c1C | ? | -16% | ? | 12µM* | 0%
SMILES | MCF10A rerep | Gal4-VP16 FLuc | RORgamma inh | ELG1 DNA repair | SW480 rerep
Cc1nn(Cc2ccc(Cl)c(Cl)c2)c(C)c1NC(=O)c1sc2ccccc2c1Cl | ? | -6% | 3% | ? | 1%
Cc1cc(C)nc(N/N=C/c2cc(C)n(CC(F)(F)F)c2C)n1 | 3% | ? | 8.9µM* | ? | -18%
CCC1CCCCN1S(=O)(=O)c1ccc(NC(=O)c2snnc2C)cc1 (stereo unspecified) | ? | -79% | 6% | ? | -48%
Cc1scc(C(=O)N/N=C/c2ccc(Cl)s2)c1C | 5% | 13µM* | 14µM* | ? | -397%
COc1ccccc1N1CCNC(C)C1=O (stereo unspecified) | -9% | 5% | 8% | 0% | -3%
CN(CC(=O)Nc1ccc(Cl)c(C(F)(F)F)c1)C(=O)c1cccc(N2C(=O)CCC2=O)c1 | 25% | / | / | ? | -24%
C=CCC[C@H](Cc1ccc(F)cc1)C(=O)OC[C@H](Cc1c[nH]c2ccccc12)NC(=O)[C@H](CC=C)CC(=O)NCCO | ? | / | / | -14% | -2%
Cc1c(C#N)c(N=CN(C)C)c(C(=O)c2ccc(Br)cc2)n1-c1ccc(Cl)cc1 | 1% | 7% | 3% | ? | 1%
O=C(c1ccc(CSCc2ccccc2F)o1)N1CCN(c2ccc(N3CCOCC3)nn2)CC1 | 0% | -3% | 43% | 18µM* | -1%
CCOC(=O)c1nn(-c2ccc(OCC)cc2)c2nc(CC(C)C)c(C#N)c(=O)n12 | -1% | -11% | -20% | 0% | 4%
Cc1ccc(NC(=S)NC2CCN(Cc3ccccc3)CC2)c(C)c1 | 3% | ? | ? | 0% | 2%
CC(Oc1cccc2cccnc12)C(=O)N/N=C/c1ccccc1 (stereo unspecified) | 3% | -1% | 18% | -4% | 2%
COc1ccc(-n2c(=O)c(-c3cc(F)cc(F)c3)nc3cnc(N(C)C)nc32)cc1 | / | -7% | -8% | / | /
CC(C)N1CN(c2ccccc2)C(=S)N(c2ccccc2)C1 | -12% | -13% | ? | ? | ?
CCOC(=O)CNC(=S)n1cnc(N)n1 | 2% | -15% | 7.9µM* | -4% | 13%
O=C(Nc1ccc(F)cc1)Nc1nnc(-c2ccccc2)o1 | -6% | 8% | -13% | 4% | -3%
COc1ccc(N2C(=O)CC(SCC(=O)O)C2=O)cc1 (stereo unspecified) | 1% | -12% | -22% | -1% | -9%
CCC(C)c1ccc(NC(=S)NN2CCOCC2)cc1 (stereo unspecified) | 1% | 4.5µM* | 2.2µM* | ? | -44%
Cc1cc(C(F)(F)F)c(C#N)c(SCC(=O)Nc2nc3ccccc3s2)n1 | ? | 4% | ? | ? | /
Cc1csc(NC(=O)c2sccc2C)n1 | 2% | ? | -31% | ? | -2%
CCN(CC)S(=O)(=O)c1ccc2[nH]c(=O)cc(C(=O)Nc3ccccc3N3CCOCC3)c2c1 | ? | / | / | -25% | 1%
CC(C)CN1C(=O)C(=O)N(CC(=O)Nc2cc(Cl)ccc2Oc2ccccc2)C1=O | 1% | 11% | ? | ? | ?
CCc1nc(Cl)c(C#N)c2c1CCCC2 | 1% | -9% | -4% | 13µM* | 1%
CCn1nc(C)c(CN2CCC(n3nccc3NC(=O)c3ccc4c(c3)OCO4)CC2)c1C | 3% | -4% | -33% | 10% | -10%
